We go through 26 molecules from the supplement of paper PMC7380943.

Molecules are shown by their SMILES. ± gives the standard deviation of the averaged measurements.

Test [1] relates to CLZ3 (HCA2 human fibroblast dual HR-NHEJ reporter). Description: NHEJ repair efficiency (GFP+ cells) relative to control (log10 fold); higher = more non-homologous end joining. Conditions: 5 µM; doxycycline 0.5 ug/mL.
Test [2] has the same test system. Description: HR repair efficiency (tdTomato+ cells) relative to control (log10 fold); higher = more homologous recombination. Conditions: 5 µM; doxycycline 0.5 ug/mL.
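Wherever HR repair efficiency (tdTomato+ cells) relative to control is given: compound given one day before doxycycline, which switches on I-SceI endonuclease expression to create double-strand breaks within the integrated reporter.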
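Wherever NHEJ repair efficiency (GFP+ cells) relative to control is given: compound given one day ahead of doxycycline, which switches on I-SceI endonuclease to cut the chromosomally integrated reporter and create DSBs.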

On to `C=C1CCC[C@]2(C)C[C@]3(O)OC(=O)C(C)=C3C[C@@H]12` [Atractylenolide Ⅲ], for which the “NHEJ repair efficiency (log10)” value in test [1] was 0.0709. Besides, the “HR repair efficiency (log10)” value in test [2] worked out at 0.0176.
The corresponding values for `OC[C@H]1O[C@@H](Oc2cc3c(O)cc(O)cc3[o+]c2-c2ccc(O)c(O)c2)[C@H](O)[C@@H](O)[C@@H]1O` [Cyanidin3-o-glucoside] are -0.035 and 0.142.
The corresponding values for `CC(C)=CCc1c(O)ccc(C(=O)/C=C/c2ccc(O)cc2)c1O` [Isobavachalcone] are 0.0115 and 0.0547.
For `CC(C)=CCC[C@](C)(O)[C@H]1CC[C@]2(C)[C@@H]1[C@H](O)C[C@@H]1[C@@]3(C)CC[C@H](O[C@@H]4O[C@H](CO)[C@@H](O)[C@H](O)[C@H]4O[C@@H]4O[C@H](CO)[C@@H](O)[C@H](O)[C@H]4O)C(C)(C)[C@@H]3CC[C@]12C` [R-Ginsenoside Rg3] the same measures were 0.0761 and -0.0174.
For `CC12CCC(CC1=O)C2(C)C` (configuration not stated) [Camphor], the “NHEJ repair efficiency (log10)” value in test [1] is -0.0599. In addition, the “HR repair efficiency (log10)” value in test [2] is -0.0168.
The corresponding values for `CCOC(=O)c1c(C(=O)OCC)c(O)c2ccccc2c1O` [Rubidate] are 0.0573 and 0.128.
For `Oc1cc(O)c2c(c1)OC(c1ccc(O)c(O)c1)C(O)C2` (single isomer, unassigned; (+)) [(+)-Catechin] the same measures were 0.0406 and -0.0449.
For `O=C(O)[C@H]1O[C@@H](Oc2cc3oc(-c4ccc(O)cc4)cc(=O)c3c(O)c2O)[C@H](O)[C@@H](O)[C@@H]1O` [Scutellarin] the same measures were -0.122 and 0.0441.
In the case of `O=Cc1ccc(O[C@@H]2O[C@H](CO)[C@@H](O)[C@@H](O)[C@H]2O)cc1` [Helicide], the “NHEJ repair efficiency (log10)” value in test [1] amounted to 0.119 ± 0.097. The “HR repair efficiency (log10)” value in test [2] came to 0.0668 ± 0.075.
For `COc1c(O[C@@H]2O[C@H](CO)[C@@H](O)[C@H](O)[C@H]2O)cc2oc(-c3ccc(O)cc3)cc(=O)c2c1O` [Homoplantaginin] the same measures were 0.0189 ± 0.062 and 0.0763 ± 0.07.
As to `C=C1C2CCC3(C4C[C@H]5C6(CCC[C@@]5(C)CN(CC)C46)[C@H]3[C@H]2O)[C@@H]1O` [Bullatine A], the “NHEJ repair efficiency (log10)” value in test [1] is -0.197. In test [2], the “HR repair efficiency (log10)” value was -0.165.
On to `COc1c2ccoc2c(OC[C@@H](O)C(C)(C)O)c2oc(=O)ccc12` [Byakangelicin], for which, in test [1], the “NHEJ repair efficiency (log10)” value was determined as 0.0236. Also, in test [2], the “HR repair efficiency (log10)” value is -0.0476.
The corresponding values for `O=C1C[C@@H](c2ccc(O)cc2)Oc2cc(O)ccc21` [Liquiritigenin] are 0.037 and 0.142.
For `C[C@@]12C[C@@]3(O)O[C@@H](O1)[C@]1(COC(=O)c4ccc(O)cc4)[C@@H]3C[C@]12O[C@@H]1O[C@H](CO)[C@@H](O)[C@H](O)[C@H]1O` [Oxypaeoniflorin], the “NHEJ repair efficiency (log10)” value in test [1] was determined as 0.00873. For the same molecule, in test [2], the “HR repair efficiency (log10)” value was found to be 0.0237.
For `O=C(O)C1=C[C@@H](O)[C@@H](O)[C@H](O)C1` [Shikimic Acid] the same measures were 0.128 and 0.17.
Take `COc1cc2c(cc1O)CC[n+]1cc3c(OC)c(OC)ccc3cc1-2` [Jatrorrhizine]: in test [1], the “NHEJ repair efficiency (log10)” value was -0.00725. In test [2], the “HR repair efficiency (log10)” value was found to be 0.0284.
For `CC(=O)O[C@H]1[C@H](OCCc2ccc(O)c(O)c2)O[C@H](CO)[C@@H](OC(=O)/C=C/c2ccc(O)c(O)c2)[C@@H]1O[C@@H]1O[C@@H](C)[C@H](O)[C@@H](O)[C@H]1O` [2-Acetylacteoside] the same measures were -0.00932 and -0.164.
With `CC(C)=C1C/C=C(\C)CC/C=C(\C)CC1=O` [Germacrone], in test [1], the “NHEJ repair efficiency (log10)” value worked out at 0.0003. Moreover, the “HR repair efficiency (log10)” value in test [2] is -0.103.
`O=C(O[C@@H]1Cc2c(O)cc(O)cc2O[C@H]1c1cc(O)c(O)c(O)c1)c1cc(O)c(O)c(O)c1` [(-)Gallocatechin gallate]: in test [1], the “NHEJ repair efficiency (log10)” value was -0.12. Besides, the “HR repair efficiency (log10)” value in test [2] amounted to 0.0198.
For `CC(=O)[C@H]1CC[C@H]2[C@@H]3CCC4=CC(=O)CC[C@]4(C)[C@H]3CC[C@]12C` [Lutin] the same measures were 0.0637 and 0.268.
The corresponding values for `O=C(O)c1cc(O)c2c(c1)[C@H]([C@H]1c3cc(CO)cc(O)c3C(=O)c3c(O[C@@H]4O[C@H](CO)[C@@H](O)[C@H](O)[C@H]4O)cccc31)c1cccc(O[C@@H]3O[C@H](CO)[C@@H](O)[C@H](O)[C@H]3O)c1C2=O` [Sennoside C] are -0.0248 and 0.148.
For `C=C1CC[C@H]2C(=C)CC[C@H]3C(=C)C(=O)O[C@@H]3[C@@H]12` [Dehydrocostus Lactone] the same measures were -0.02 and 0.03.
On to `COc1ccc(C(=O)O)cc1` [Anisic Acid], for which the “NHEJ repair efficiency (log10)” value in test [1] was determined as 0.0832. For the same molecule, the “HR repair efficiency (log10)” value in test [2] amounted to 0.118.
Regarding `COc1cc(O)cc(O)c1C(=O)/C=C/c1ccccc1` [Cardamonin], the “NHEJ repair efficiency (log10)” value in test [1] amounted to 0.233. Moreover, in test [2], the “HR repair efficiency (log10)” value was -0.195.
Take `CCOC(=O)/C=C/c1ccc(O)c(O)c1` [Ethyl Caffeate]: in test [1], the “NHEJ repair efficiency (log10)” value is 0.0562. In addition, the “HR repair efficiency (log10)” value in test [2] came out at 0.0777.
For `COC(=O)C1=CO[C@@H](O[C@@H]2O[C@H](CO)[C@@H](O)[C@H](O)[C@H]2O)[C@@H]2[C@H](C)O[C@@H](O)C[C@H]12` [Morroniside] the same measures were 0.0778 and 0.186.
